Most compounds without a hit are left out; they make up all but 1.5% or so of the library.
MRP reversal – reversal of MRP1-mediated doxorubicin resistance, primary screen, H69AR cells, doxorubicin co-treatment; H69AR cells + 2 uM doxorubicin, CellTiter-Glo, 72 h; differential viability (reversal), % at 10 µM; 0.04% of 85,000 active; AID 602, 2007;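 active means viability drop by adding the cancer drug above about 55%, with treated viability meeting a 40% cutoff, limit read from the data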;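 further: viability without doxorubicin minus viability with 2 µM doxorubicin for each compound; larger differential means the compound sensitizes cells more to doxorubicin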
CD11b adhes inh – inhibitors of CD11b/CD18 adhesion to fibrinogen, primary screen, K562 cells, luminescence; AID 1497, 2009; ATPlite luminescence; Mn2+ added to activate the integrin; Integrin beta-2 (Homo sapiens) + Integrin alpha-M (Homo sapiens), P05107+P11215; inhibition, % at 10 µM; 0.54% of 93,000 active;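 active means primary inhibition of 50% or more at 10 µM, then 40% or more on retest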
CD11b adhes enh – enhancers of CD11b/CD18 adhesion to fibrinogen, primary screen, K562 cells, luminescence | Integrin beta-2 (Homo sapiens) + Integrin alpha-M (Homo sapiens), P05107+P11215 | ATPlite luminescence | activation, % at 10 µM | 0.07% of 93,000 active;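 active means 10 µM primary screen giving 50% or more activity, confirmed by 40% or more on retest at that dose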
Phagocyt inh – inhibitors of macrophage phagocytosis, primary screen, imaging, J774A.1 cells, IgG beads. J774A.1 macrophage IgG-bead phagocytosis. inhibition, % at 5 µM. 0.07% of 110,000 active. AID 1029, 2008;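 active means inhibition above the mean of the plate negative controls plus 5 SD, cut at about 13% in these data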;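 further: phagocytic index as fraction of beads internalized from green versus red external bead signal; plate controls were DMSO negative control for no effect and cytochalasin-D positive control for full effect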
MRP1 act – H69AR viability gain despite doxorubicin, primary screen, MRP-1 activator project, H69AR cells, CellTiter-Glo; viability rescue; viability increase, % at 10 µM; 0.61% of 140,000 active;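 active means viability gain under doxorubicin at or above a set limit, the compound median plus 3 SD, cut at about 4.7% in these data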;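 further: MRP-1 overexpressing cells given doxorubicin 25 µM after compound pretreatment; 18-22 h compound pretreatment then 72 h with doxorubicin before readout; 0% = doxorubicin-only wells and 100% = vehicle-treated cells without doxorubicin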
FAK blocker – FAK kinase inhibitors, primary screen, biochemical | biochemical FAK kinase activity assay | Focal adhesion kinase 1 (Homo sapiens), Q05397 | 0.84% of 97,000 active | inhibition, %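 (tested at 7 µM)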 | AID 727, 2007; in the data active means inhibition above about 19%;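 further: 0% = DMSO and 100% = reference compound high control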
The depositor's hits bear a star; · = not tested or not shown.

SMILES	MRP reversal	CD11b adhes inh	CD11b adhes enh	Phagocyt inh	MRP1 act	FAK blocker
COc1ccc(C2C(C(=O)Nc3cccc(C)n3)CCC(=O)N2c2ccc(OC)cc2)cc1 (centres undefined)	13.1	-6.5	-4.1	2.4	12.6*	-4.9
CC(=O)NC(CCS(C)(=O)=O)C(=O)Nc1ccc(Oc2ccccc2)cc1 (centres undefined)	-7.2	·	·	·	0.0	·
O=C(Nc1ccc(Oc2ccccc2)cc1)c1cnc2n(c1=O)CCS2	5.3	2.7	3.4	-0.7	6.0*	3.8
CN(C)S(=O)(=O)c1cccc(NC(=S)Nc2ccc(Cl)cc2Cl)c1	·	99.3*	-8.0	0.7	0.6	-1.3
O=C(/C=C/c1ccccc1)C1C(=O)c2ccccc2C1=O	·	86.8*	-7.1	·	-2.4	·
O=P(O)(O)c1ccccc1OCCOCCOc1ccccc1P(=O)(O)O	12.5	·	·	1.9	-0.4	·
CN(C)S(=O)(=O)c1cccc(NC(=S)N/N=C/C(c2ccccc2)c2ccccc2)c1	·	·	·	5.7	-1.3	·
Cc1nc(NCc2ccco2)c2c(C)c(C)sc2n1	-8.1	82.7*	-6.3	-0.7	-2.1	1.2
Cc1ccc2[nH]c(=O)c(CN(CC3CCCO3)C(=S)Nc3ccccc3)cc2c1 (centres undefined)	·	·	·	-7.5	-4.8	·
OCCN=C1CCCc2c1[nH]c1ccc(Br)cc21	·	·	·	·	5.2*	6.0
CC1CCc2c(sc3nc(CN4CCOCC4)nc(NS(=O)(=O)c4cccc([N+](=O)[O-])c4)c23)C1 (centres undefined)	·	67.3*	-6.4	-0.2	-2.6	-2.4
Fc1cccc(NC(=S)NCCc2ccccc2)c1	·	·	·	-5.3	-4.7	·
CSc1nc(C)cc(SCCO)n1	-14.3	-10.7	0.1	2.6	-2.1	1.7
Cc1ccc(S(=O)(=O)Cn2nnnc2C(c2ccccn2)N2CCN(c3ccccc3)CC2)cc1 (centres undefined)	·	2.7	-3.2	-0.5	0.3	2.5
CN(C)S(=O)(=O)c1cccc(NC(=S)Nc2cc(Cl)cc(Cl)c2)c1	·	100.5*	-6.5	·	-5.8	1.0
c1ccc(C(c2ccccc2)N2CCN(c3nc4ccccc4n4cnnc34)CC2)cc1	-6.2	22.8	-2.4	1.2	6.7*	2.0
O=C(Cc1nc2ccccc2[nH]1)NCc1ccco1	-7.2	-0.2	-3.3	-0.5	-3.0	6.2
O=C(N/N=C/c1ccc(-c2ccc([N+](=O)[O-])cc2)o1)C(O)c1ccccc1 (centres undefined)	·	-25.2	101.7	-11.3	5.5*	·
CCc1nnc(NC(=O)c2ccc(COc3ccc(C)cc3)o2)s1	5.2	-12.8	4.4	-0.4	6.2*	-0.4
COc1ccc(OC)c(-c2cc(C(=O)Nc3sc4c(c3C#N)CCC(C)C4)c3ccccc3n2)c1 (centres undefined)	·	-10.1	93.2*	-4.9	-2.3	3.3
Cc1ccccc1C(=O)Nc1nc(=S)ss1	·	100.3*	-11.1	0.0	0.6	5.7
O=C(Cc1ccc(-n2c(=O)[nH]c3ccsc3c2=O)cc1)N1CCN(c2ccc(Cl)cc2)CC1	·	·	·	-5.7	5.0*	·
O=C(CSc1nccc(=O)[nH]1)Nc1ccc(Br)c(Cl)c1	14.2	10.1	-10.6	-1.1	-1.6	-3.1
CNc1cccc2c1C(=O)c1ccccc1C2=O	·	7.5	15.6	-16.5	-3.8	·
O=C1CC(O)(C(F)(F)F)Oc2c1ccc1ccccc21 (centres undefined)	-2.6	89.6*	-6.8	-1.9	-1.8	2.4
SMILES	MRP reversal	CD11b adhes inh	CD11b adhes enh	Phagocyt inh	MRP1 act	FAK blocker
CCOC(=O)N1CCC(NC(=O)Cn2ncn3c(cc4sc(CC)cc43)c2=O)CC1	2.0	·	·	·	·	·
CCCOc1ccc(Cn2cnc3ccccc32)cc1	16.6	89.4*	-8.2	1.6	-1.2	2.9
FC(F)(F)c1cccc(CNc2ncccc2-c2nc3cc(Cl)ccc3o2)c1	·	3.5	0.9	-2.7	5.2*	-2.4
CCOC(=O)C1CCCN(c2c(NCCN3CCCCC3C)c(=O)c2=O)C1 (centres undefined)	7.4	-9.8	5.9	0.3	0.7	-6.0
CC1(C)Cc2c(sc3nn[nH]c(=O)c23)CO1	21.4	-3.6	-2.7	-0.3	-0.6	0.9
CCOc1ccc(C2NC(=O)C(C#N)=C(S)N2c2ccc(C)cc2)cc1OC (centres undefined)	13.6	3.3	-0.8	0.3	-1.1	0.4
c1ccc(N2CCN(Cc3ccnc4ccccc34)CC2)cc1	-8.9	76.1*	-7.7	-0.7	-3.9	2.7
